The whole screen tested about 39,000 compounds, of which about 1,500 (3.8%) were called active. Many of the other results were omitted from the sample, so actives are more common in it than they were.

In the assay the test system is HSkMC (human skeletal muscle cells). Briefly: cytotoxicity call (relative viability < 0.9). Particulars: 10 µM.
Consider `COc1ccc2c3c([nH]c2c1)[C@H](CO)N(C[C@]13CCN(CC1)S(=O)(=O)c1cn(cn1)C)C(=O)Nc1ccc(cc1)F`, for which the cytotoxicity call is “inactive”.
Under `C[C@@H]1CCCCO[C@H](CN(C)Cc2ccc(C(=O)O)cc2)[C@@H](C)CN([C@H](C)CO)C(=O)c2cc(NS(=O)(=O)c3ccc(Cl)cc3)ccc2O1` stands “inactive”; under `CO[C@@H]1CN(C)C(=O)c2cc(NC(=O)C3CCOCC3)ccc2OC[C@@H](C)N(Cc2cccnc2)C[C@@H]1C`, “inactive”.
To `C[C@H](CO)N1C[C@H](C)[C@H](CN(C)S(=O)(=O)c2cn(C)cn2)Oc2c(NC(=O)c3cnccn3)cccc2C1=O` belongs “inactive”; to `C[C@H](CO)N1C[C@H](C)[C@@H](CN(C)C(=O)CCCN(C)C)OCCCC[C@H](C)Oc2ccc(NS(=O)(=O)c3cn(C)cn3)cc2C1=O`, “inactive”.
For the molecule `C[C@@H]1CCCCO[C@@H](CN(C)C(=O)Nc2ccc(C(F)(F)F)cc2)[C@@H](C)CN([C@@H](C)CO)C(=O)c2cc(NC(=O)C3CCCCC3)ccc2O1`, the cytotoxicity call is “inactive”.
Under `C[C@@H]1CCCCO[C@@H](CN(C)S(=O)(=O)c2cccs2)[C@@H](C)CN([C@H](C)CO)C(=O)c2cc(NC(=O)Nc3ccc(C(F)(F)F)cc3)ccc2O1` stands “inactive”.
To `C[C@H]1CN([C@@H](C)CO)C(=O)c2cc(NS(=O)(=O)c3ccc(Cl)cc3)ccc2O[C@H]1CN(C)Cc1ccc(Oc2ccccc2)cc1` belongs “active”.
As to `C[C@@H]1CN([C@H](C)CO)C(=O)c2cc(NS(=O)(=O)c3ccccc3)ccc2O[C@@H]1CN(C)Cc1ccc(Oc2ccccc2)cc1`, the cytotoxicity call was “active”.
To `CN1C(=O)c2cc(NS(=O)(=O)c3ccc(F)cc3)ccc2OC[C@@H]2O[C@H](CC(=O)NCC(F)(F)F)CC[C@H]21` belongs “inactive”.
To `C[C@H]1CN([C@@H](C)CO)C(=O)c2cc(NC(=O)Cc3cn(C)c4ccccc34)ccc2O[C@H]1CN(C)Cc1ccc(-c2ccccc2)cc1` belongs “inactive”.
Under `Cc1ccc(S(=O)(=O)Nc2cccc3c2O[C@H](CN(C)CC2CC2)[C@H](C)CN([C@@H](C)CO)C3=O)cc1` stands “inactive”; under `CO[C@@H]1[C@H](O[P@@](=O)(OC[C@H]2O[C@@H](n3cnc4c(N)ncnc43)C[C@@H]2O)SCOC(=O)OC(C)C)[C@@H](CO)O[C@H]1n1ccc(=O)[nH]c1=O`, “inactive”; under `C=CCON1C(=O)[C@@H]2[C@@H](C1=O)[C@@H]1C=C[C@@H]2O1`, “inactive”.
On to `C[C@H](CO)N1C[C@H](C)[C@H](CN(C)S(=O)(=O)c2ccc(Cl)cc2)Oc2c(NC(=O)Nc3ccc(C(F)(F)F)cc3)cccc2C1=O`, for which the cytotoxicity call is “inactive”.
Under `C[C@H](CO)N1C[C@H](C)[C@@H](CN(C)Cc2ccc(Cl)c(Cl)c2)OCCCC[C@H](C)Oc2ccc(NC(=O)Nc3ccc(C(F)(F)F)cc3)cc2C1=O` stands “active”; under `COc1ccc(NC(=O)N(C)C[C@@H]2OCCCC[C@@H](C)Oc3ccc(NC(=O)Cc4ccccc4)cc3C(=O)N([C@H](C)CO)C[C@H]2C)cc1`, “inactive”; under `C[C@@H]1CCCCO[C@@H](CN(C)Cc2ccc(Cl)c(Cl)c2)[C@@H](C)CN([C@H](C)CO)C(=O)c2cc(NC(=O)Cc3ccccc3)ccc2O1`, “active”.
To `FC(F)(F)c1cc(NC(=S)Nc2ccc(Br)cc2-c2nn[nH]n2)cc(C(F)(F)F)c1` belongs “active”; to `Cc1csc(-c2nnc(Nc3ccc(Oc4ncccc4-c4ccnc(N)n4)cc3)c3ccccc23)c1`, “active”.
To `C[C@@H]1CCCCO[C@@H](CN(C)Cc2ccccc2)[C@H](C)CN([C@@H](C)CO)C(=O)c2cc(NC(=O)Cc3ccccc3)ccc2O1` belongs “inactive”.
Take `COc1ccc(NC(=O)Nc2ccc3c(c2)C(=O)N([C@H](C)CO)C[C@H](C)[C@H](CN(C)S(=O)(=O)c2cccs2)OCCCC[C@H](C)O3)cc1`: the cytotoxicity call was “inactive”.
Under `C[C@H]1CN([C@@H](C)CO)C(=O)Cc2cc(NC(=O)Nc3ccc4c(c3)OCO4)ccc2O[C@@H]1CN(C)Cc1ccc(Cl)c(Cl)c1` stands “inactive”; under `Cc1ccc(S(=O)(=O)N(C)C[C@H]2OCCCC[C@H](C)Oc3ccc(NS(=O)(=O)c4ccc(F)cc4)cc3C(=O)N([C@@H](C)CO)C[C@@H]2C)cc1`, “inactive”.
Turning to `C[C@H]1CCCCO[C@@H](CN(C)S(=O)(=O)c2cn(C)cn2)[C@@H](C)CN([C@@H](C)CO)C(=O)c2cc(NC(=O)Nc3ccc(C(F)(F)F)cc3)ccc2O1`, the cytotoxicity call was “active”.
To `COc1ccc(S(=O)(=O)Nc2ccc3c(c2)C(=O)N([C@H](C)CO)C[C@@H](C)[C@@H](CN(C)S(C)(=O)=O)O3)cc1` belongs “inactive”; to `C[C@H](CO)N1C[C@H](C)[C@@H](CN(C)C(=O)Nc2cccc3ccccc23)OCCCC[C@H](C)Oc2ccc(NS(=O)(=O)c3cn(C)cn3)cc2C1=O`, “inactive”.
Under `C[C@@H]1CN([C@@H](C)CO)C(=O)c2cccc(NS(=O)(=O)c3cn(C)cn3)c2O[C@@H]1CN(C)S(=O)(=O)c1ccc(Cl)cc1` stands “inactive”; under `C/C(=C\CO)CC[C@H](C)CCC[C@H](C)CCCC(C)C`, “inactive”; under `COC1C=COC2(C)Oc3c(C)c(O)c4c(O)c(c(C=NN5CCN(C)CC5)c(O)c4c3C2=O)NC(=O)C(C)=CC=CC(C)C(O)C(C)C(O)C(C)C(OC(C)=O)C1C` (stereo not given), “inactive”.
`C[C@H](CO)N1C[C@H](C)[C@@H](CN(C)Cc2ccc(C(=O)Nc3ccccc3N)cc2)Oc2ccc(NC(=O)Nc3ccc(C(F)(F)F)cc3)cc2C1=O`: the cytotoxicity call is “inactive”.
To `C[C@H](CO)N1C[C@H](C)[C@H](CN(C)S(=O)(=O)c2ccccc2)Oc2ccc(NC(=O)Cn3cnnn3)cc2CC1=O` belongs “inactive”.
On to `C[C@@H]1CN([C@@H](C)CO)C(=O)c2cccc(NC(=O)c3ccc(-c4nccs4)cc3)c2O[C@H]1CN(C)Cc1ccc(C(F)(F)F)cc1`, for which the cytotoxicity call was “inactive”.
Under `CCc1nc2ccc(C(=O)Nc3cc(-c4ccccc4)ccc3OC)cn2c1N(CCN(C)C)CC1CC1` stands “inactive”; under `C[C@H](CO)N1C[C@H](C)[C@@H](CN(C)S(=O)(=O)c2ccccc2)Oc2ncc(C#Cc3ccccc3F)cc2C1=O`, “inactive”.
Under `COc1ccc(NC(=O)Nc2cccc3c2O[C@@H](CN(C)Cc2ccc(Oc4ccccc4)cc2)[C@H](C)CN([C@H](C)CO)C3=O)cc1` stands “inactive”.
With `CC(=O)NC1C(O)CC(O)(C(=O)O)OC1C(O)C(O)CO` (stereo not given), the cytotoxicity call was “inactive”.
Regarding `COc1ccc(S(=O)(=O)Nc2ccc3c(c2)C(=O)N([C@H](C)CO)C[C@@H](C)[C@@H](CN(C)Cc2ccc(Oc4ccccc4)cc2)O3)cc1`, the cytotoxicity call is “inactive”.
To `CN(C)CCOC(=O)COc1ccc(Cl)cc1.Cl` belongs “inactive”.
To `COc1cccc(-c2ccc3c(c2)O[C@@H](CN(C)C(=O)C2CCOCC2)[C@@H](C)CN([C@@H](C)CO)S3(=O)=O)c1` belongs “inactive”; to `c1ccc(CNc2ccc3c(ccc4c5ccccc5[nH]c34)n2)cc1`, “active”.
To `COc1ccc(S(=O)(=O)Nc2ccc3c(c2)C(=O)N([C@@H](C)CO)C[C@@H](C)[C@H](CN(C)Cc2ccc(Cl)c(Cl)c2)O3)cc1` belongs “inactive”; to `COc1ccccc1C#Cc1cnc2c(c1)C(=O)N([C@H](C)CO)C[C@@H](C)[C@@H](CN(C)S(=O)(=O)c1cn(C)cn1)O2`, “inactive”.
Turning to `COc1ccc(NC(=O)Nc2ccc3c(c2)C(=O)N([C@H](C)CO)C[C@@H](C)[C@H](CN(C)S(=O)(=O)c2ccc(Cl)cc2)OCCCC[C@H](C)O3)cc1`, the cytotoxicity call is “inactive”.
In the case of `C[C@@H]1CCCCO[C@H](CN(C)Cc2ccc(C(=O)Nc3ccccc3N)cc2)[C@@H](C)CN([C@@H](C)CO)C(=O)c2cc(NC(=O)Nc3ccc(C(F)(F)F)cc3)ccc2O1`, the cytotoxicity call was “inactive”.
To `CC(C)NC(=O)N(C)C[C@@H]1Oc2cc(C#Cc3ccc(F)cc3)ccc2S(=O)(=O)N([C@H](C)CO)C[C@@H]1C` belongs “inactive”; to `C[C@@H]1CN([C@@H](C)CO)C(=O)c2cc(NC(=O)Nc3ccccc3)ccc2O[C@@H]1CN(C)Cc1ccc(Oc2ccccc2)cc1`, “active”.
As to `C[C@@H]1CN([C@H](C)CO)C(=O)c2cc(NC(=O)Nc3cccc4ccccc34)ccc2O[C@@H](C)CCCCO[C@H]1CN(C)Cc1ccc2c(c1)OCO2`, the cytotoxicity call was “inactive”.
As to `C[C@H](CO)N1C[C@H](C)[C@H](CN(C)Cc2ccccc2)Oc2c(NC(=O)Nc3ccc(C(F)(F)F)cc3)cccc2C1=O`, the cytotoxicity call was “inactive”.
Under `C[C@H](CO)N1C[C@H](C)[C@H](CN(C)Cc2ccc(C(=O)O)cc2)Oc2ccc(NC(=O)Nc3ccc(C(F)(F)F)cc3)cc2C1=O` stands “inactive”; under `CC(N)(Cc1ccc2c(c1)OCO2)C(=O)O` (stereo not given), “inactive”.
To `C[C@@H]1CCCCO[C@@H](CN(C)Cc2ccc(Cl)c(Cl)c2)[C@H](C)CN([C@H](C)CO)C(=O)c2cc(NC(=O)CCC(F)(F)F)ccc2O1` belongs “inactive”.
Under `C[C@H](CO)N1C[C@H](C)[C@@H](CN(C)C(=O)Nc2cccc3ccccc23)Oc2ccc(NC(=O)Nc3ccc4c(c3)OCO4)cc2C1=O` stands “inactive”; under `C[C@H]1CCCCO[C@@H](CN(C)C(=O)Cc2ccccc2)[C@@H](C)CN([C@@H](C)CO)C(=O)c2cc(NS(=O)(=O)c3cccs3)ccc2O1`, “inactive”.
For `O=C1CN(S(=O)(=O)Cc2ccccc2)C[C@@H]2[C@H](c3ccc(C#Cc4ccc(F)cc4)cc3)[C@@H](CO)N12`, the cytotoxicity call was “inactive”.
For the molecule `COc1ccc(C[C@@H]2c3cc(OC)c(OC)cc3CC[N@+]2(C)CCC(=O)OCCCCCOC(=O)CC[N@@+]2(C)CCc3cc(OC)c(OC)cc3[C@H]2Cc2ccc(OC)c(OC)c2)cc1OC`, the cytotoxicity call was “active”.
To `C[C@@H]1CN([C@@H](C)CO)C(=O)Cc2cc(NC(=O)C3CCCCC3)ccc2O[C@H]1CN(C)Cc1ccc(C(=O)Nc2ccccc2N)cc1` belongs “inactive”.
Regarding `C[C@@H]1CN([C@@H](C)CO)C(=O)Cc2cc(NS(=O)(=O)c3ccc(Cl)cc3)ccc2O[C@H]1CN(C)C(=O)Nc1ccc(C(F)(F)F)cc1`, the cytotoxicity call is “inactive”.
On to `C[C@@H]1CN([C@@H](C)CO)C(=O)c2cc(NC(=O)Nc3ccc(C(F)(F)F)cc3)ccc2O[C@H]1CN(C)Cc1ccc(Oc2ccccc2)cc1`, for which the cytotoxicity call is “active”.
To `N[C@@H]1CCCN(c2c(Br)cnc3[nH]cc(NC(=O)C4CC4)c23)C1` belongs “active”; to `C[C@H](CO)N1C[C@H](C)[C@@H](CN(C)S(=O)(=O)c2cccs2)OCCCC[C@H](C)Oc2ccc(NC(=O)Nc3ccc4c(c3)OCO4)cc2C1=O`, “active”; to `Cc1cn(-c2cc(NC(=O)c3ccc(C)c(Nc4nccc(-c5cnccn5)n4)c3)cc(C(F)(F)F)c2)cn1`, “active”.
Take `C[C@@H]1CN([C@@H](C)CO)C(=O)c2cc(NS(=O)(=O)c3cccs3)ccc2O[C@@H](C)CCCCO[C@H]1CN(C)C(=O)Cc1ccccc1`: the cytotoxicity call was “inactive”.
Under `C[C@H]1CCCCO[C@H](CN(C)CC2CCCCC2)[C@@H](C)CN([C@@H](C)CO)C(=O)c2cc(NC(=O)Nc3ccccc3)ccc2O1` stands “inactive”.
On to `C[C@H]1CN([C@@H](C)CO)C(=O)Cc2cc(NC(=O)C3CCCCC3)ccc2O[C@@H]1CN(C)Cc1ccc(Cl)c(Cl)c1`, for which the cytotoxicity call was “inactive”.
As for `C[C@H]1CN([C@@H](C)CO)C(=O)c2c(c3ccccc3n2C)-c2ccccc2CO[C@H]1CN(C)C(=O)Nc1ccccc1C(F)(F)F`, the cytotoxicity call is “inactive”.
To `C[C@H]1CCCCO[C@H](CN(C)C(=O)Nc2ccc(C(F)(F)F)cc2)[C@@H](C)CN([C@@H](C)CO)C(=O)c2cc(NS(=O)(=O)c3ccc(F)cc3)ccc2O1` belongs “active”.
In the case of `COc1ccc(CN(C)C[C@@H]2OCCCC[C@@H](C)Oc3ccc(NC(=O)c4ccncc4)cc3C(=O)N([C@@H](C)CO)C[C@@H]2C)cc1`, the cytotoxicity call is “inactive”.
To `C[C@H](CO)N1C[C@H](C)[C@@H](CN(C)Cc2ccc(Oc3ccccc3)cc2)Oc2c(NC(=O)C3CC3)cccc2C1=O` belongs “inactive”.
Under `O=C(C[C@H]1C[C@@H]2c3cc(NS(=O)(=O)c4ccc(F)cc4)ccc3O[C@@H]2[C@@H](CO)O1)N1CCOCC1` stands “inactive”.
